KB-3-1 cytotox – kills parental KB-3-1 adenocarcinoma cells | Potency, µM (doses to about 46.1 µM), actives largely listed as cytotoxic | KB-3-1 viability, CellTiter-Glo ATP luminescence, 72 h | AID 1347075 | 400,000 compounds, 1.4% hits; further: nearly all actives have a fitted effect of over 60% in size
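Using CellTiter-Glo luminescence, growth of non-resistant KB-3-1 adenocarcinoma cells is assessed 72 h after pin-tool compound addition at 37 °C. Normalized responses across the concentration series yield fitted curves.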
TDP1 cell CPT – DT40-hTDP1 cell growth loss with CPT. chicken DT40 Tdp1-/-;hTDP1 cells + 20 nM CPT, ATP luminescence, 48 h. AID 686979. 420,000 compounds, 12% hits. Potency, µM (doses to about 46.2 µM), most hits filed as inhibitors; further: nearly all actives have a fitted effect of over 55% in size
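Chicken DT40 Tdp1-/- cells stably complemented with human TDP1 were seeded at 400 cells/well in medium containing 20 nM camptothecin, exposed to pin-transferred compounds, and grown at 37 °C for at least 48 hr. Viability was read as ATP luminescence.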
TDP1 cell noCPT – qHTS for Inhibitors of human tyrosyl-DNA phosphodiesterase 1 (TDP1): qHTS in cells in absence of CPT. DT40 Tdp1-/- hTDP1 cells, no CPT, ATP luminescence, 48 h. Potency, µM (highest dose often 46.2 µM), usual class: inhibitors. AID 686978, 2013. 420,000 compounds, 15% hits; further: nearly all actives have a fitted effect of over 55% in size
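Chicken DT40 Tdp1-/- cells complemented with human TDP1, screened without camptothecin (DMSO vehicle only), 400 cells/well. Compounds pin-transferred, cells incubated at 37 °C for at least 48 hr. Growth read as ATP-dependent luminescence (CellTiter-Glo, 30 min at RT).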
KB-V1 MDR tox – KB-V1 MDR subline cytotoxicity. KB-V1 MDR cells viability, CellTiter-Glo, 72 h. Potency, µM (titrated, usually from 46.1 µM), most hits filed as cytotoxic. 400,000 compounds, 3.4% hits. AID 1347076; further: nearly all actives have a fitted effect of over 60% in size
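Cytotoxicity toward P-gp-expressing KB-V1 cells was determined as loss of CellTiter-Glo luminescence after 72 h at 37 degrees C. Compounds were tested in quantitative HTS format across a concentration range, with curves fitted to normalized data.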
HT1080-NT tox – kills 2HG-producing HT-1080-NT fibrosarcoma cells; HT-1080-NT fibrosarcoma viability, CellTiter-Glo ATP luminescence, 48 h; Potency, µM (top dose mostly 46.1 µM), hits mostly cytotoxic; 360,000 compounds, 1.6% hits;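 further: NT is the 2HG producing partner of a matched IDH1 knockdown line; nearly all actives have a fitted effect of over 55% in size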
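Viability by CellTiter-Glo luminescence after 48 h compound exposure at 37C of HT-1080-NT cells (750/well, RPMI, 5% FBS). % activity scaled between DMSO wells and medium-only wells, then curve-fitted and categorized by curve class.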
HT1080 IDH1KD tx – toxicity to HT-1080 IDH1 knockdown cells (counter line); HT-1080 IDH1 knockdown viability, ATP luminescence, 48 h; Potency, µM (highest dose often 46.1 µM), actives largely listed as cytotoxic; 360,000 compounds, 2% hits
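Luminescent ATP read-out (CellTiter-Glo, 10 min at room temperature) after 48 h compound exposure at 37 °C gave viability of IDH1-knockdown HT-1080 cells. Activity was normalised to DMSO and cell-free wells, then fitted as concentration-response curves.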
Numbers stand for hits; . = inactive; ? = inconclusive; / = no result given; ! = not confirmed by another sample; [ ] = remark or other dose. Shown are actives, neighbours in structure and some others; about 19% of the full set was active somewhere. The call rests on the fitted dose curve; in most records, active means well fitted curve in the direction sought with a large enough effect; inconclusive means small, poorly fitted or top-dose-only effect, or another doubt; inactive means no such curve, though single readings can be large; an effect the other way counts as inactive or inconclusive.

SMILES | KB-3-1 cytotox | TDP1 cell CPT | TDP1 cell noCPT | KB-V1 MDR tox | HT1080-NT tox | HT1080 IDH1KD tx
COc1ccc(N2CCN(C(=O)CSc3c4c(nc5ccc(Cl)cc35)CCCC4)CC2)cc1 | . | 20.6µM | 14.6µM | . | / | /
CCCNC(=O)c1ccc(COc2ccc(CCC)cc2OC)o1 | . | ? | 14.6µM | . | . | .
O=C(Nc1cccc2ccccc12)c1ccc(Cn2cc(Cl)cn2)cc1 | . | . | . | ? | . | .
Cc1ccc2sc(N(Cc3cccnc3)C(=O)CCOc3ccccc3)nc2c1C | . | 23µM | 18µM | . | / | /
Cn1c(NCCN2CCCC2)nc2cc(-c3ccccc3)sc2c1=O | . | ? | ? | . | ? | 13µM
Cc1cccc(CNC(=O)C2CCC(=O)N(CCCc3ccccc3)C2)c1 (configuration not stated) | . | ? | ? | ? | . | .
CC(C)C[C@H](NC(=O)N1CCn2c1nc1ccccc12)C(=O)N1CCCCC1 | . | ? | 20.6µM | . | . | .
Cc1cc(C)c(NC(=O)C(C)n2c(=O)cc(-c3ccccc3)c3c(C)nn(C)c32)c(C)c1 (configuration not stated) | . | . | . | . | / | /
CS(=O)(=O)Cc1ccc(C(=O)Nc2cccc(-c3nc4ccccc4[nH]3)c2)cc1 | . | ? | 13µM | . | . | ?
Cc1ccc(C(=O)Nc2cc3c(cc2Cl)OCCCO3)cc1 | . | . | . | . | . | .
CC/C(=C/c1ccccc1)c1cccc2[nH]c3c(OC)cccc3c12 | ? | 20.6µM | ? | ? | ? | ?
CCc1nc2c(OCCC3CCCCC3)cccn2c1N(C)C(=O)c1cccs1 | ? | 29µM | 21µM | ? | ? | ?
O=C(O)c1cccnc1SCc1cccc(Cl)c1 | . | ? | ? | ? | ? | .
O=C(c1ccc(NC(=S)NCc2ccco2)cc1)N1CCOCC1 | . | . | . | . | . | .
CCOC(=O)c1scc(-c2ccccc2)c1S(=O)(=O)Nc1ccc(N(C)C)cc1 | . | ? | ? | . | / | /
Brc1ccc(OCc2ccccc2)c(CNCC2CCCO2)c1 (configuration not stated) | . | ? | 18µM | ? | . | .
CC(CC(=O)N1CCN(S(=O)(=O)c2ccc(Cl)cc2)CC1)n1cncn1 (configuration not stated) | . | . | . | . | . | .
CCCCC[C@H]1CN(Cc2ccccc2)C(=O)[C@@H]1CC(=O)NCc1ccc(OC)cc1 | ? | 20.6µM | 16.4µM | 18.4µM! | . | .
CC(=O)c1c(C)[nH]c(C(=O)OCc2ccc([N+](=O)[O-])cc2)c1C | ? | ? | ? | . | . | .
Cc1ccccc1NC(=O)C(NS(=O)(=O)c1ccc2c(c1)c(=O)n(C)c(=O)n2C)c1ccccc1 (configuration not stated) | . | ? | 16µM | ? | . | .
Cc1cccc(-c2ccc([N+](=O)[O-])cc2CN2CCN(c3ncc(Cc4ccccc4)cn3)CC2)c1 | . | 5.8µM | 5.8µM | ? | ? | ?
COc1ccc(Cn2ccc3nc(C)c(C(=O)N4CCN(c5ccc(OC)cc5)CC4)cc3c2=O)cc1 | . | 23µM | 23µM | . | / | /
COc1ccccc1Cn1c(C)c(C(=O)NCc2cccc(C)c2)sc1=O | . | ? | . | ? | . | .
Cn1c2ccccc2c2c(C(=O)N3CCN(C(=O)c4ccco4)CC3)cn(C3CCCCC3)c(=O)c21 | . | ? | ? | . | . | ?
